The text below walks through data of PubChem BioAssay AID493169 (National Center for Advancing Translational Sciences (NCATS), 2011).

The structures appear in SMILES notation. Inconclusive results are not listed. A call without a number means that no potency is given here. Activity calls are given as the source filed them. Calls follow the shape of the dose curve; as a rule, active = well fitted inhibition curve with a large enough effect; inconclusive = small, poorly fitted or top-dose-only effect; inactive = flat fitted curve, though single readings scatter.
Potency is read from the fitted curve at half-maximal effect.

The assay is described as follows: CHOP2 Reporter Counterscreen Assay for Inhibitors of Ubiquitin-specific Protease USP2a.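 Also: activated enterokinase alone at 50 pM in a cell-free format rather than USP2a or CHOP2; nearly all actives have a fitted effect of over 55% in size.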 The note with it: purified enterokinase, fluorogenic substrate, 485/531 nm; series mostly up to 38.3 µM. The procedure, abridged: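 Fluorescence (485/531 nm) read 10 min after adding 25nM reporter substrate to 50 pM activated EK preincubated 30 min RT with compound; Tris pH 8.0/CaCl2/CHAPS buffer. Data normalized to buffer-alone inhibition; concentration-response curves fitted.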
Turning to `Cc1cc(C)n2cc(CSc3nnnn3-c3ccccc3C)nc2n1`, the Potency entry is “inactive”.
Consider `CCOC(=O)C(=O)Nc1nc(-c2ccc3c(c2)CCN3C(=O)C2CC2)c(C)s1`, for which the Potency entry is “inactive”.
The same measure for `O=C(NNC(=O)c1cc2ccccc2cc1O)Nc1ccccc1F`: “inactive”; for `COc1ccc(S(=O)(=O)N(C)CC(=O)Nc2cccc(C(C)=O)c2)cc1Cl`: “inactive”; for `O=C(c1ccccc1)N1CCN(C2C3CC4CC(C3)CC2C4)CC1` (stereo not given): “inactive”.
For the compound `O=C(O)CP(=O)(c1ccccc1)c1ccccc1`, the Potency entry is “inactive”.
The result for `O=C(OCC(=O)N1CCCCC1)c1cc2ccccc2cc1O` reads “inactive”; that for `O=C(c1ccccc1N(Cc1ccccc1)S(=O)(=O)c1ccccc1)N1CCOCC1`, “inactive”; that for `COc1ccc(CCN2C(=O)/C(=C\c3ccco3)SC2=S)cc1OC`, “inactive”.
As for `CCN(Cc1ccncc1)C(=O)c1cccs1`, the Potency entry is “inactive”.
With `Cc1ccc(/C=C/S(=O)(=O)N2CCC(C(=O)O)CC2)cc1`, the Potency entry was “inactive”.
Regarding `C=C(C)COc1ccc(-c2[nH]ncc2Oc2ccccc2OCC)c(O)c1`, the Potency entry was “inactive”.
Turning to `CC1=NN(c2ccc(C(=O)O)cc2)C(=O)/C1=C\c1ccc(OC(=O)c2cccs2)cc1`, the Potency is 3.55 µM (active).
Regarding `CCCOc1ccc(/C=C2\SC(=S)N(CC3CCCO3)C2=O)cc1` (stereo not given), the Potency result was “inactive”.
Take `CC(C)(C)C1CCC2(CC1)Nc1cccc3cccc(c13)N2`: the Potency entry is “inactive”.
In the case of `Cc1ccc(C(=O)CSc2nnc(CNc3nc(-c4ccccc4)cs3)n2C)cc1`, the Potency result was “inactive”.
`O=C(Nc1cccc(-c2nn[nH]n2)c1)c1ccc(Br)s1`: the Potency was 3.98 µM (active).
The same measure for `Cc1ccc([C@@H]2CC=C(C(=O)O)[C@H](c3cccc(Cl)c3)N2S(=O)(=O)c2ccc(C)cc2)cc1`: “inactive”; for `COC(=O)c1c(N2C(=O)CCC2=O)sc2c1CCCC2`: “inactive”; for `Cc1cc(Cl)ccc1NC(=S)NCCCN1CCCC1=O`: “inactive”.
For the compound `O=C(CSc1nccc(=O)[nH]1)N1N=C2/C(=C/c3ccco3)CCCC2C1c1ccco1` (stereo not given), the Potency was 8.91 µM (active).
The result for `COC(=O)[C@@]12CCCCN1[C@H](c1ccc(-c3ccc(Cl)c(Cl)c3)cc1)[C@H]1C(=O)N(C)C(=O)[C@H]12` reads “inactive”; that for `Cc1cc(C(=O)NCc2ccco2)on1`, “inactive”.
Regarding `CC1CCN(CC(O)COc2cccc(F)c2)CC1` (stereo not given), the Potency result was “inactive”.
The result for `COC(=O)c1nnn(-c2nonc2N)c1CSc1ccccn1` reads “inactive”; that for `Cc1cc(C(=O)OCC(=O)c2cccc([N+](=O)[O-])c2)c2cccc(C)c2n1`, “inactive”.
Regarding `COc1cccc(-c2csc3nnc(SCC(=O)NCc4cccs4)n23)c1`, the Potency entry was “inactive”.
The same measure for `O=C(c1cccc(F)c1)N1CCN(S(=O)(=O)c2ccccc2)CC1`: “inactive”; for `CC(=O)Nc1cc[n+](CC(=O)c2ccc(Cl)cc2)cc1`: “inactive”.
The result for `Nc1cc(=O)[nH]c(SCc2cccc(Cl)c2)n1` reads “inactive”; that for `O=C(Nc1cnn(Cc2ccccc2)c1)c1nc2ncccn2n1`, “inactive”.
In the case of `CCOc1ccc(NC(=O)c2cccc(-n3cnnn3)c2)cc1`, the Potency result is “inactive”.
The same measure for `Cc1cc(C)n2nc(S(=O)(=O)NCCc3ccccc3)nc2n1`: “inactive”; for `Cc1nc(N(C)C)c2sc(=S)n(C)c2n1`: “inactive”.
The same measure for `O=C(C1CCCN(S(=O)(=O)c2cccc3cccnc23)C1)N1CCN(c2ccccc2F)CC1` (stereo not given): “inactive”; for `COc1cc(/C=N/NC(=O)c2cc(-c3ccccc3)nc3ccccc23)ccc1O`: “inactive”; for `S=c1[nH]nc(-c2cc(-c3ccco3)[nH]n2)n1-c1cccc2ccccc12`: “inactive”.
Regarding `O=C(COC(=O)c1cccc(S(=O)(=O)N2CCc3ccccc32)c1)NC1CCS(=O)(=O)C1` (stereo not given), the Potency entry is “inactive”.
The same measure for `O=C(CSCCO)Nc1cccc2ccccc12`: “inactive”; for `O=C(COc1ccccc1)NCc1nnc(SCC(=O)Nc2nccs2)n1-c1ccccc1`: “inactive”.
